# Test results published in paper PMC4336329 (PLoS ONE, 2015).
# Hit rate of the full screen: of about 310,000 compounds, about 14,000 (4.5%) showed an effect of 50% or more. Effects have a minus sign here. The list comes from a sample in which strong results are over-represented; it also holds similar structures and randomly drawn compounds.
# Target: human ether-à-go-go-related gene (hERG) potassium channel (human, UniProt Q12809)
# Assay: primary screen, population patch clamp on CHO cells stably expressing hERG; higher = less effect of the substance
# 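Also: peak tail current of the secondary pulse compared with the same well before compound.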
# Chain of human ether-à-go-go-related gene (hERG) potassium channel (Q12809 whole entry, looked up): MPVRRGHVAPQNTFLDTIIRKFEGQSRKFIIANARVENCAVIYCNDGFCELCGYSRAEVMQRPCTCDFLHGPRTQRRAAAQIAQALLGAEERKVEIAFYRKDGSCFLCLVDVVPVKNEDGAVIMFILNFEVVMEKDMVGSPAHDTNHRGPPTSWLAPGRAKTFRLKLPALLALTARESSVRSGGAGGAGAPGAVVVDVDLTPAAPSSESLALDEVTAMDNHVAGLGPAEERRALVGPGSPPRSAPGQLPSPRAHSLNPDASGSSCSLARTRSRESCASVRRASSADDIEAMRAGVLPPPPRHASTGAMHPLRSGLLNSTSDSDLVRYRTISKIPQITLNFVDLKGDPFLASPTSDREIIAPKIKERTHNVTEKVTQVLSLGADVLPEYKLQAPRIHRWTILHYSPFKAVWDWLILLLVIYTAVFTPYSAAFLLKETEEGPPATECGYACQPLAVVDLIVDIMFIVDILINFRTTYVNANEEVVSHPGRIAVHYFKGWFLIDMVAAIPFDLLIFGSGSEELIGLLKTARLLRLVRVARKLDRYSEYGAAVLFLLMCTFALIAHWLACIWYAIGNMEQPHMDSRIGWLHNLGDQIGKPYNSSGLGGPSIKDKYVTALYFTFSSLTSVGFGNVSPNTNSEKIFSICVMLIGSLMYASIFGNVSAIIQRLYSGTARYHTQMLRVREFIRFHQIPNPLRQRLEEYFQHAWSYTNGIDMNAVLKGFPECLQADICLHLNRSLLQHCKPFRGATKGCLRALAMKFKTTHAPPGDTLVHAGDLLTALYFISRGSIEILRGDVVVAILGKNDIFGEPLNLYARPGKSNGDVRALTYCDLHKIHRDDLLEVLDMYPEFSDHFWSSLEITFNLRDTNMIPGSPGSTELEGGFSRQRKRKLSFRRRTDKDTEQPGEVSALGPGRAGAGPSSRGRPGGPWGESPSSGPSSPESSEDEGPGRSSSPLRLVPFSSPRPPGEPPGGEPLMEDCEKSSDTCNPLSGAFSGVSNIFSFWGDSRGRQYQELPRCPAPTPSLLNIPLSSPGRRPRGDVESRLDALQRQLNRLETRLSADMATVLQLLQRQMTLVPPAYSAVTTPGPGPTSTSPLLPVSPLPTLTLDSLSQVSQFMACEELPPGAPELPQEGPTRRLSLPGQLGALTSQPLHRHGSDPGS
row,SMILES,"hERG current change (%, negative = inhibition) at 10uM"
1,Cc1cc(C)c(NC(=O)Cn2nnc(C(=O)NCc3cccs3)c2N)c(C)c1,20%
2,CN1CCN(C2=C(NS(=O)(=O)c3ccccc3)C(=O)c3ccccc3C2=O)CC1,2.75%
3,Cc1cccc(NC(=O)C2CCCN(c3ncnc4c3nc3n4CCCCC3)C2)n1 (stereo not drawn),-54.2%
4,CC(C)(C)c1ccc(/C=C/C(=O)NC2=NCCS2)cc1,10.5%
5,CC(C)(CO)NCc1c(OCc2ccc(Cl)cc2)ccc2ccccc12.Cl,-75.6%
6,COc1ccc(C(=O)C[n+]2cccc3cc(OC)ccc32)cc1.[Br-],6.04%
7,O=C(CCC1CCN(C(=O)Cc2c(F)cccc2F)CC1)NC1CC1,11.9%
8,CN1CCN(S(=O)(=O)c2cccc(C(=O)Nc3cc(C(F)(F)F)ccc3N3CCCC3)c2)CC1,-1.41%
9,CCN(CC)c1ccc(Nc2nc(N3CCOCC3)c3ccccc3n2)cc1,-71.8%
10,CN(CC(=O)NCc1ccc(Cl)cc1)S(=O)(=O)c1cccc2nsnc12,-52.5%
11,O=C(c1ccc(-n2cncn2)c([N+](=O)[O-])c1)N1CCN(S(=O)(=O)c2ccccc2Br)CC1,-70.3%
12,O=[N+]([O-])c1ccc(N2CCN(C(=S)Nc3ccc(F)cc3)CC2)cc1,-44.4%
13,COc1cccc(C(=O)Nc2cnn(C(C)C)c2)c1,9.94%
14,O=C(CCc1nc2sc3c(c2c(=O)[nH]1)CCCC3)N1CCN(c2ccccc2)CC1,2.7%
15,O=C(c1ccc(F)cc1)N1CCC2(CC1)OCCO2,19%
16,Brc1ccc(-c2csc(Nc3nc(-c4ccc(Br)cc4)cs3)n2)cc1,15%
17,O=C(COc1ccc(Nc2ccccc2)cc1)Nc1ccncc1,-30.1%
18,COc1ccc(CNC(=O)COC(=O)c2cc(-c3ccc(Cl)s3)nc3ccccc23)cc1,1.05%
19,O=C1CSC(c2ccccc2)N1c1ccc(F)cc1F (stereo not drawn),4.37%
20,COc1cc(C(=O)Nc2ccc3nc(N4CCN(C)CC4)cc(C)c3c2)cc(OC)c1OC,-38.7%
21,COc1cc2ccccc2cc1C(=O)N(CCN(C)C)c1nc2c(F)cccc2s1.Cl,-38.4%
22,Cc1ccccc1OCC(=O)Nc1cc(S(=O)(=O)N2CCCCC2)ccc1N1CCN(C)CC1,-28.3%
23,COC(=O)c1ccc(NC(=O)c2ccc3nsnc3c2)cc1,4.15%

row,SMILES,"hERG current change (%, negative = inhibition) at 10uM"
1,COc1ccc(OCCOCCN2CCOCC2)cc1,5.25%
2,O=C(O)Cn1nc(C(F)(F)F)c2c1CCC2,20.4%
3,OCCC1CN(Cc2ccc(Oc3ncccn3)cc2)CCN1CCc1ccccc1 (stereo not drawn),-55.2%
4,O=C(c1cc(COc2cccc(C(F)(F)F)c2)on1)N1CCc2ccccc2C1,10.4%
5,CCCn1cc([C@@H]2C[C@H]3CN(Cc4cccc(Cl)c4)C(=O)[C@]34CCCN24)c(C)n1,-67.3%
6,CSCCC(NC(=O)c1ccco1)C(=O)N1CCCCCCC1 (stereo not drawn),-4.39%
7,CCOC(=O)N1CCC(c2cc(=O)n3[nH]cc(C(=O)OC)c3n2)CC1,9.34%
8,O=C(C1CCN(S(=O)(=O)c2cccnc2)CC1)N1CCN(c2ccc(Cl)cc2)CC1,-56.2%
9,Fc1cccc(C2CC(c3cccc(Br)c3)Nc3nnnn32)c1 (stereo not drawn),-3.02%
10,Cc1ccccc1Cn1c2ccccc2c2cnn(CC(=O)NCCCN3CCN(C)CC3)c(=O)c21,-3.23%
11,O=C(O)CC1S/C(=N\N=C/c2ccccc2)N(c2ccc(O)cc2)C1=O (stereo not drawn),13.4%
12,COc1cccc(N(CC(=O)NC(C)c2ccccc2)S(C)(=O)=O)c1 (stereo not drawn),22.3%
13,CCOC(=O)c1c(NC(=O)CN2C(=O)NC3(CCCCCC3)C2=O)sc(C)c1-c1ccc(C)cc1,4.24%
14,CN(C)CCCN=Cc1c(O)n(Cc2ccc3c(c2)OCO3)c(=O)c2ccccc12,-49.1%
15,Cc1ccc(S(=O)(=O)N2CCCC2)cc1C(=O)N1CCN(Cc2ccccc2)CC1,-8.29%
16,O=C(NC1CCCC1)C(c1ccncc1)N(Cc1ccccc1)C(=O)c1ccc(-c2ccccc2)[nH]1 (stereo not drawn),-4.27%
17,CC(=O)Nc1ccc(C(=O)CSc2ncn(-c3ccccc3)n2)cc1,5.72%
18,O=C(CN(Cc1ccccc1)S(=O)(=O)c1ccc(Cl)cc1)NCC1CCCO1 (stereo not drawn),-9.79%
19,CCSc1nsc(NC(=O)Nc2ccc(F)cc2F)n1,24.1%
20,CCOc1nc(C)ccc1-c1noc(-c2ccccc2OC)n1,12.7%
21,CC1CN(C(=O)CSc2nnc(NC(=O)NC(C)(C)C)s2)CC(C)O1 (stereo not drawn),19%
22,C(=C\c1ccccc1)/CSc1nnc(-c2cnccn2)n1Cc1ccco1,-73.4%
23,CCOC(=O)CN1C(=O)C(C)(C)Oc2ccc(C(=O)Nc3ccccc3OC)cc21,-6.76%

row,SMILES,"hERG current change (%, negative = inhibition) at 10uM"
1,O=C(OCc1cc(=O)oc2cc(O)ccc12)c1cc(S(=O)(=O)N2CCOCC2)ccc1F,5.32%
2,COC(=O)N/N=C(\C)c1ccccc1OC(F)F,1.52%
3,COc1ccccc1C(=O)Nc1nnc(S(=O)(=O)N2CCCCCC2)s1,3.54%
4,COc1ccc(Nc2nc(C)c3ccccc3n2)cc1,-17.4%
5,CCCc1[nH]n(-c2ccc([N+](=O)[O-])cc2)c(=O)c1C=NCCc1c[nH]c2ccccc12,8.42%
6,Br.COc1cccc(C(=O)Cn2c(=N)n(C)c3ccccc32)c1,-27.2%
7,O=C(OCn1nnc2ccccc2c1=O)C1CCCCC1,5.57%
8,Cc1cc(/C=C2\SC(=Nc3ccc(N4CCOCC4)cc3)N(C)C2=O)c(C)n1-c1cccnc1,11.3%
9,CC1CCN(S(=O)(=O)c2ccc3c(c2)N(CC(=O)NCCCOC(C)C)C(=O)CO3)CC1,12.8%
10,Cc1cc(CN(C)C)c(OC(=O)N(C)C)cc1C.Cl,16.1%
11,c1ccc(Cn2c3ccccc3c3nnc(SCCN4CCCCC4)nc32)cc1,-67.7%
12,O=C(COc1c(Br)cc(Br)c2cccnc12)N1CCc2ccccc2C1,8.07%
13,CCC(C)CCN1C(Nc2ccccc2)=NC[C@@H]1Cc1ccccc1 (stereo partly drawn),-59.6%
14,Cc1nn(Cc2ccccc2Cl)c2sc(C(=O)NC(C)(C)C)cc12,10.7%
15,COc1ccc(Cl)cc1NC(=O)CN(C)C(=O)c1cc2c(F)cccc2s1,-6.32%
16,CCN(CC)S(=O)(=O)c1cc(NC(=O)c2cc([N+](=O)[O-])ccc2N2CCOCC2)ccc1C,-20.5%
17,COc1ccc(/C=C/C(=O)NCCc2nc3ccccc3[nH]2)cc1,26.4%
18,Cc1ccc(N(C(=O)c2nsc(Cl)c2Cl)C(C(=O)NC2CCCC2)c2ccc(O)cc2)cc1C (stereo not drawn),9.52%
19,COC(=O)CC1=C(C(=O)OC)C2(C(=O)N(C)c3ccccc32)C(C#N)=C(N)O1 (stereo not drawn),14.7%
20,c1cnc(SCCOc2cccc3ccccc23)nc1,-8.05%
21,CCOCCCNC(=O)CCC(=O)NNc1nc2ccccc2c2nc(-c3ccccc3)nn12,-47.5%
22,O=C(CNC(=O)Cc1ccc(Cl)cc1)NCC(=O)N1CCCCC1,17.9%
23,O=C(c1ccco1)N1CCN(Cc2cc(=O)c(OCc3ccc([N+](=O)[O-])cc3)co2)CC1,-76.2%

row,SMILES,"hERG current change (%, negative = inhibition) at 10uM"
1,Cc1c(Cl)cccc1NC(=S)NCCc1ccccn1,9.25%
2,COc1ccc(Nc2nc(N)c([N+](=O)[O-])c(N3CCCC3)n2)cc1,-22.8%
3,CC(=O)Nc1c2c(nn1-c1cccc(Cl)c1)CS(=O)(=O)C2,-16.8%
4,COc1ccc2cc(CCNC(=O)c3ccco3)c(=O)[nH]c2c1,-2.81%
5,CCOC(=O)CSC1=N/C(=C\c2cc(OC)c(OC)c(OC)c2)C(=O)N1C,-7.36%
6,COc1ccccc1N1CCN(C(=O)CCN2C(=O)c3cccc4cccc(c34)C2=O)CC1,15.5%
7,CC(O)CNCCNCc1c(OCc2ccccc2)ccc2ccccc12.Cl (stereo not drawn),-34.6%
8,COc1ccccc1NC(=O)/C(=C\c1cccnc1)NC(=O)c1ccc(C)cc1,-71.9%
9,COc1cccc(S(=O)(=O)N2CCN(Cc3ccc4c(c3)OCO4)CC2)c1,-24.4%
10,O=C(C1=C[C@@H](C2CC2)C[C@@H](OCc2ccc(CO)cc2)O1)N1CCN(Cc2ccccc2)CC1,-58.7%
11,O=[N+]([O-])c1ccccc1S(=O)(=O)NCc1ccc(F)cc1,7.19%
12,COc1cc(CC(=O)NCC2CCCCC2)cc(OC)c1OC,19.6%
13,CCN1C(=O)c2cccc3c(S(=O)(=O)N4CCC(C)CC4)ccc1c23,-16.8%
14,CCCCCCCN1C(Nc2ccccc2)=NC[C@@H]1Cc1ccccc1,-83.3%
15,COc1ccccc1NC(=O)CSc1nc2nccnc2c(=O)n1Cc1cccs1,-69.9%
16,COc1nc(-c2ccc(Cl)cc2Cl)nc2ccccc12,6.59%
17,C=C(C)c1cccc(C(C)(C)NC(=O)NCC2CCCO2)c1 (stereo not drawn),3.74%
18,O=C(CCCn1c(SCC(=O)c2ccc(Cl)cc2)nc2ccccc2c1=O)NCc1ccco1,3.21%
19,COc1ccc(NC(=O)NCCN2CCN(c3ccc(C)cc3)CC2)c(Cl)c1,-8.96%
20,Cc1ccc(-c2nn(-c3ccccc3)cc2C(=O)NCC2CCCO2)cc1 (stereo not drawn),-25.8%
21,CN(Cc1nccs1)C(=O)c1ccc(OC2CCN(CCc3ccccc3)CC2)cc1,-58.9%
